# Measurements reported in PubChem BioAssay (EPA / NIEHS).
# Activity calls are given as the source filed them. How the source made its calls: active means hit-call score of the fitted dose curve at least 0.9, where 1 is the maximum; inactive means score below 0.9.
# Experiments:
# [1] = BSK_BT_PBMCCytotoxicity: PBMC Cytotoxicity Assessment in the BioMAP Diversity Plus: BT Assay (AID 2284225); settings: primary human B cells with PBMC;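 further: PBMC viability measured by Alamar Blue dye reduction fluorescence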
# In short: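 Viability by Alamar Blue reduction (6 h, ex/em 546/580 nm) after 90 h culture of SEB/TSST-1-activated PBMC (20 ng/mL each) given compound 1 h before activation. DMSO served as baseline for curve fitting.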
# [2] = read-out: Secreted IgG (sIgG), gene 3500; test: BSK_BT_sIgG: BioMAP Diversity Plus: BT Assay for Secreted IgG (sIgG) Biomarker Activity (AID 2284226); settings: primary human B cells with PBMC
# In short: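 ELISA quantitation of secreted IgG from human B cells co-cultured with PBMC, sampled 24 h post-dosing. Values fitted relative to DMSO vehicle as baseline, positive fitting direction.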
# [3] = BSK_BT_Bcell_Proliferation: Viability Assessment in the BioMAP Diversity Plus: BT Assay for B cell Proliferation (AID 2284227); settings: primary human B cells with PBMC
# In short: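 Human B cells co-cultured with PBMC were dosed with test chemicals and relative cell number was quantified by SRB staining at 72 h. Cells were fixed in 10% TCA, stained with 0.1% SRB and read at 560 nm. Activity was fitted in the positive direction against DMSO.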
# [4] = read-out: Interleukin 6 (IL6), IL6 (gene 3569); test: BSK_BT_xIL6: BioMAP Diversity Plus: BT Assay for Interleukin 6 (IL6) Biomarker Activity (AID 2284228); settings: primary human B cells with PBMC
# In short: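 B cells and peripheral blood mononuclear cells (human primary co-culture) were dosed with chemical, and after 24 h IL-6 released into the medium was measured by Luminex xMAP. Responses were analysed as gain of signal over DMSO control.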
# [5] = read-out: Interleukin 17A (IL17A), IL17A (gene 3605); test: BSK_BT_xIL17A: BioMAP Diversity Plus: BT Assay for Interleukin 17A (IL17A) Biomarker Activity (AID 2284229); settings: primary human B cells with PBMC
# In short: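 Secreted IL-17A was the measured endpoint, read by Luminex xMAP multiplex in supernatants of a human B cell/PBMC co-culture harvested 24 h after chemical dosing. Signal increase relative to DMSO defined activity.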
# [6] = read-out: Tumor necrosis factor (Homo sapiens) (UniProt P01375); test: BSK_BT_xTNFa: BioMAP Diversity Plus: BT Assay for Tumor necrosis factor alpha (TNF-alpha) Biomarker Activity (AID 2284230); settings: primary human B cells with PBMC
# In short: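 B cells with PBMC in co-culture, dosed and sampled at 24 h; secreted TNF-alpha measured by Luminex xMAP bead assay. Activity fitted in the gain direction against DMSO as negative control and baseline.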
# [7] = read-out: Vascular cell adhesion molecule 1 (VCAM1), VCAM1 (gene 7412); test: BSK_MyoF_VCAM1: BioMAP Diversity Plus: MyoF Assay for Vascular cell adhesion molecule 1 (VCAM1) Biomarker Activity (AID 2284231); settings: primary human lung fibroblasts
# In short: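 ELISA read-out of VCAM-1 on human lung fibroblasts 24 h after chemical treatment, with positive-direction curve fitting relative to DMSO controls. Parallel cultures were stained with sulforhodamine B for total protein to flag overt cytotoxicity.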
# Sequence of Tumor necrosis factor (Homo sapiens) (P01375 whole entry, looked up): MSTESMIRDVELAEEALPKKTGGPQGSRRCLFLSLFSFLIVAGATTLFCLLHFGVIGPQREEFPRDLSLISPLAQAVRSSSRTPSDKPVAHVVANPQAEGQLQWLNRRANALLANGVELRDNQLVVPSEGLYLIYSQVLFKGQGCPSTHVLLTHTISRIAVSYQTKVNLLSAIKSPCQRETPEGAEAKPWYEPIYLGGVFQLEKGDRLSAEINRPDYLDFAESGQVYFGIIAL
smiles,measurement,setting,value
c1ccc2sc(SNC3CCCCC3)nc2c1,AC50,[1],30.8 µM (active)
same,AC50,[2],32 µM (active)
same,AC50,[3],29.3 µM (active)
same,outcome,[4],inactive
same,AC50,[5],20 µM (active)
same,AC50,[6],37.6 µM (active)
same,outcome,[7],inactive
O=[N+]([O-])c1cccc2ccccc12,outcome,[1],inactive
same,outcome,[2],inactive
same,outcome,[3],inactive
same,outcome,[4],inactive
same,outcome,[5],inactive
same,outcome,[6],inactive
same,outcome,[7],inactive
O=C(CCl)NCO,outcome,[1],inactive
same,outcome,[2],inactive
same,outcome,[3],inactive
same,outcome,[4],inactive
same,outcome,[5],inactive
same,outcome,[6],inactive
same,outcome,[7],inactive
c1ccc(-c2cccc(-c3ccccc3)c2)cc1,AC50,[1],32.8 µM (active)
same,AC50,[2],15.7 µM (active)
same,AC50,[3],33.3 µM (active)
same,outcome,[4],inactive
same,outcome,[5],inactive
same,outcome,[6],inactive
same,AC50,[7],29.1 µM (active)
Cc1c([N+](=O)[O-])c(C)c([N+](=O)[O-])c(C(C)(C)C)c1[N+](=O)[O-],outcome,[1],inactive
same,outcome,[2],inactive
same,outcome,[3],inactive
same,outcome,[4],inactive
same,outcome,[6],inactive
same,AC50,[7],20 µM (active)
Cc1ccccc1OP(=O)(Oc1ccccc1)Oc1ccccc1,outcome,[1],inactive
same,AC50,[2],30.9 µM (active)
same,outcome,[3],inactive
same,outcome,[4],inactive
same,outcome,[6],inactive
same,AC50,[7],33 µM (active)
Cc1cc(Cl)ccc1OC(C)C(=O)O (stereo unspecified),outcome,[1],inactive
same,outcome,[2],inactive
same,outcome,[3],inactive
same,outcome,[4],inactive
same,outcome,[6],inactive
same,outcome,[7],inactive
CCOP(=O)(OCC)SCCSCC,outcome,[1],inactive
same,outcome,[2],inactive
same,outcome,[3],inactive
same,outcome,[4],inactive
same,outcome,[6],inactive
same,outcome,[7],inactive
CCOP(=S)(OCC)SCS(=O)(=O)C(C)(C)C,outcome,[1],inactive
same,outcome,[2],inactive
same,outcome,[3],inactive
same,outcome,[4],inactive
same,outcome,[5],inactive
same,outcome,[6],inactive
same,outcome,[7],inactive
Oc1c(Br)cc(Br)cc1Br,outcome,[1],inactive
same,outcome,[2],inactive
same,outcome,[3],inactive
same,outcome,[4],inactive
same,outcome,[5],inactive
same,outcome,[6],inactive
same,AC50,[7],15.4 µM (active)
C#CCOC(=O)/C=C(C)/C=C/CC(C)CCCC(C)C (stereo unspecified),outcome,[1],inactive
same,AC50,[2],20 µM (active)
same,outcome,[3],inactive
same,outcome,[4],inactive
same,outcome,[5],inactive
same,outcome,[6],inactive
same,AC50,[7],20 µM (active)
COCC(=O)N(c1c(C)cccc1C)[C@H](C)C(=O)OC,outcome,[1],inactive
same,outcome,[2],inactive
same,outcome,[3],inactive
same,outcome,[4],inactive
same,outcome,[6],inactive
same,outcome,[7],inactive
Cc1cc(C(C)(C)c2ccc(O)c(C)c2)ccc1O,outcome,[1],inactive
same,AC50,[2],10 µM (active)
same,outcome,[3],inactive
same,outcome,[4],inactive
same,outcome,[6],inactive
same,AC50,[7],16.4 µM (active)
[Cl][Sn]([c]1ccccc1)([c]1ccccc1)[c]1ccccc1,AC50,[1],0.617 µM (active)
same,AC50,[2],0.313 µM (active)
same,AC50,[3],0.423 µM (active)
same,AC50,[4],0.456 µM (active)
same,AC50,[5],0.204 µM (active)
same,AC50,[6],0.495 µM (active)
same,AC50,[7],0.0907 µM (active)
Cc1ccc(OP(=O)(Oc2ccc(C)cc2C)Oc2ccc(C)cc2C)c(C)c1,AC50,[1],5.32 µM (active)
same,AC50,[2],15.4 µM (active)
same,AC50,[3],20 µM (active)
same,AC50,[4],11.7 µM (active)
same,AC50,[5],20 µM (active)
same,AC50,[6],20 µM (active)
same,outcome,[7],inactive
CC(C=O)Cc1ccc2c(c1)OCO2 (stereo unspecified),outcome,[1],inactive
same,outcome,[2],inactive
same,outcome,[3],inactive
same,outcome,[4],inactive
same,outcome,[6],inactive
same,outcome,[7],inactive
CCC(C)(C#N)N=NC(C)(C#N)CC (stereo unspecified),outcome,[1],inactive
same,outcome,[2],inactive
same,outcome,[3],inactive
same,outcome,[4],inactive
same,outcome,[6],inactive
same,outcome,[7],inactive
O=C1C=CC(=O)c2ccccc21,AC50,[1],0.686 µM (active)
same,AC50,[2],0.251 µM (active)
same,AC50,[3],0.825 µM (active)
same,AC50,[4],0.499 µM (active)
same,AC50,[6],0.812 µM (active)
same,AC50,[7],3.72 µM (active)
N#CCCC(Br)(C#N)CBr (stereo unspecified),AC50,[1],9.18 µM (active)
same,AC50,[2],7.61 µM (active)
same,AC50,[3],6.35 µM (active)
same,AC50,[4],9.34 µM (active)
same,AC50,[5],7.96 µM (active)
same,AC50,[6],11.1 µM (active)
same,AC50,[7],13.9 µM (active)
NC(=O)CCl,outcome,[1],inactive
same,outcome,[2],inactive
same,outcome,[3],inactive
same,outcome,[4],inactive
same,outcome,[6],inactive
same,outcome,[7],inactive
CCOP(=O)(OCC)OC(=CCl)c1ccc(Cl)cc1Cl,outcome,[1],inactive
same,AC50,[2],20 µM (active)
same,outcome,[3],inactive
same,AC50,[4],10.4 µM (active)
same,outcome,[6],inactive
same,AC50,[7],31.2 µM (active)
CCOC(=O)C(SP(=S)(OC)OC)c1ccccc1 (stereo unspecified),outcome,[1],inactive
same,outcome,[2],inactive
same,outcome,[3],inactive
same,outcome,[4],inactive
same,outcome,[6],inactive
same,outcome,[7],inactive
CC(C)=CC1C(C(=O)OCc2cccc(Oc3ccccc3)c2)C1(C)C (stereo unspecified),outcome,[1],inactive
same,AC50,[2],13.8 µM (active)
same,AC50,[3],31.4 µM (active)
same,AC50,[4],11.2 µM (active)
same,outcome,[5],inactive
same,AC50,[6],20 µM (active)
same,outcome,[7],inactive
C=CC(Cl)CCl (stereo unspecified),outcome,[1],inactive
same,outcome,[2],inactive
same,outcome,[3],inactive
same,outcome,[4],inactive
same,outcome,[6],inactive
same,AC50,[7],4.05 µM (active)
CC(C)N(C(=O)CCl)c1ccccc1,AC50,[1],20 µM (active)
same,AC50,[2],7.82 µM (active)
same,AC50,[3],9.93 µM (active)
same,AC50,[4],12.3 µM (active)
same,AC50,[6],12 µM (active)
same,AC50,[7],2.36 µM (active)
